These results are taken from PubChem BioAssay (NCATS).

Records with an inconclusive call do not appear. Calls of active or inactive are those of the source. Calls come from the whole dose curve; as a rule, active = well fitted curve in the direction sought with a large enough effect; inconclusive = small, poorly fitted or top-dose-only effect, or another doubt; inactive = no such curve, though single readings can be large or run the other way.
% is set by controls: 0 for no effect and ±100 for the full control effect; potency is the fitted concentration of half-maximal effect.

A short description of the experiment: qHTS for Inhibitors of the vitamin D receptor (VDR): Hit Validation using a Texas Red Assay (AID 602201). To be noted: VDR coregulator binding, Texas Red fluorescence polarization, agonist-bound VDR ligand-binding domain; series mostly up to 57.1 µM; activity, negative = inhibition: at the top concentration. In outline:
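Fluorescence polarization with 1.5 uM VDR-LBD, LG19078 and 7 nM Texas Red (final). After 2 hours at ambient temperature, read at Ex 595 nm/Em 615 nm.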
In general terms: In qHTS, concentration-response curves come from the screen itself.
Consider `O=C(O)/C=C/C(=O)c1ccc2c(c1)NC(=O)CO2`, for which the “activity, negative = inhibition” value is 2.2% (inactive).

Take `Nc1nc(-c2cccc(F)c2)cs1`: the “activity, negative = inhibition” value was -20.4% (inactive).

For the compound `FC(F)(F)c1cccc(Sc2nc(-c3ccccc3)nnc2C(F)(F)F)c1`, the “activity, negative = inhibition” value was -16.9% (inactive).

`CC(=O)C1=C(c2ccc(Br)cc2)C(=O)c2ccccc2C1=O`: the Potency was 3.55 µM (active).

For the compound `CCCCN1C(=O)C(=Nc2cccc3cnccc23)c2ccccc21`, the “activity, negative = inhibition” value is -11.2% (inactive).

With `CN1C(=O)C(Cl)(Cl)C(=O)c2ccccc21`, the “activity, negative = inhibition” value is 41.6% (inactive).

Turning to `Cc1cc(C(C2C(=O)CC(C)(C)CC2=O)C2C(=O)CC(C)(C)CC2=O)cc(C)c1OC(F)F`, the “activity, negative = inhibition” value is -17.3% (inactive).

As to `CCOC(=O)/C(C#N)=C1\C(=O)N(Cc2ccccc2)c2ccccc21`, the “activity, negative = inhibition” value is -19.2% (inactive).

As for `COc1ccc(N2C(=O)C(Cl)=C(Oc3cccc(OC)c3)C2=O)cc1`, the Potency is 2.82 µM (active).

With `CC(C)c1ccc(/C=C/c2[nH]c(=O)[nH]c(=O)c2[N+](=O)[O-])cc1`, the “activity, negative = inhibition” value is -7.89% (inactive).

In the case of `O=C(Nc1cc(S(=O)(=O)N2CCOCC2)ccc1N1CCCC1)c1ccc(Cl)cc1`, the Potency is 20 µM (active).

For `O=C1C(=O)c2c(C(=O)c3ccccc3)coc2-c2ccccc21`, the “activity, negative = inhibition” value is -19.7% (inactive).

Consider `CCCOc1ccc(/C=C2/C(=O)ON=C2C)cc1OCC`, for which the Potency is 15.8 µM (active).

In the case of `O=C(/C=C/c1cccnc1)c1ccc([N+](=O)[O-])cc1`, the Potency is 3.16 µM (active).

For the compound `O=[S@]1Oc2ccccc2-c2ccccc21`, the “activity, negative = inhibition” value is -14.3% (inactive).

Regarding `O=C1NN(c2ccc(F)c(Cl)c2)C(=O)/C1=C\c1cccc(OC(=O)c2cccs2)c1`, the “activity, negative = inhibition” value was 18.8% (inactive).

In the case of `CCOC(=O)N1C(=O)[C@@](CC)(c2ccccc2)N1C(=O)OCC`, the “activity, negative = inhibition” value is -14.9% (inactive).

`COc1ccc(/C=C/C(=O)c2ccc([N+](=O)[O-])o2)cc1OC`: the Potency is 10 µM (active).

As for `Cc1cccc(CS(=O)(=O)c2ncc(Cl)c(C(=O)NCc3ccccc3)n2)c1`, the “activity, negative = inhibition” value was -12.7% (inactive).

For `N#Cc1ccc(/C=C/C(=O)c2cccnc2)cc1`, the “activity, negative = inhibition” value is -11.7% (inactive).

As for `COc1cc(/C=C2\C(=O)ON=C2c2ccccc2)cc(Cl)c1O`, the “activity, negative = inhibition” value was 23.8% (inactive).

As to `c1ccc(-c2nnc3sc(-c4csc5c4CCCC5)nn23)cc1`, the Potency is 22.4 µM (active).

For `O=C1C(C2=C(O)c3ccccc3C2=O)=Nc2ccccc21`, the “activity, negative = inhibition” value was 19.9% (inactive).

Turning to `O=C1NN(c2ccccc2)C(=O)/C1=C\c1cccc(OC(=O)c2cccs2)c1`, the “activity, negative = inhibition” value is 35.2% (inactive).

For `Cc1ccc(CSC2=NS(=O)(=O)c3ccccc32)cc1`, the Potency is 7.94 µM (active).

Regarding `O=C(c1cccs1)c1no[n+]([O-])c1C(=O)c1cccs1`, the Potency was 3.55 µM (active).

As for `COc1ccc(C2=CC(=O)N(Nc3ccccc3)C2=O)cc1`, the Potency was 10 µM (active).

Consider `COc1ccc(OC)c(/C=C/C(=O)c2ccc(Cl)cc2)c1`, for which the Potency is 28.2 µM (active).

In the case of `NC(=O)c1ccc(N=C2C(=O)Nc3ccc([N+](=O)[O-])cc32)cc1`, the Potency was 1.41 µM (active).

For the compound `C#CCOc1c(Cl)cc(/C=C2/C(=O)ON=C2C)cc1OCC`, the Potency was 15.8 µM (active).

With `O=[N+]([O-])c1ccccc1-c1ccc(C(=S)N2CCCC2)o1`, the “activity, negative = inhibition” value is -8.65% (inactive).

Take `Cc1cc(Br)cc2c1N(Cc1ccccc1OC(C)C)C(=O)C2=O`: the Potency was 11.2 µM (active).

With `CCCNC(=O)c1nnsc1S(=O)c1ccc(Cl)cc1` (stereo not given), the Potency is 3.16 µM (active).

As for `COC(=O)c1cc(=O)n(Cc2ccco2)c(=Nc2ccc(F)c(Cl)c2)s1`, the Potency was 10 µM (active).

On to `Nc1c(C(=O)N2CCCCC2)sc(=S)n1-c1ccccc1`, for which the Potency is 35.5 µM (active).

Consider `O=C1/C(=C/c2cccnc2)CCC/C1=C\c1cccnc1`, for which the Potency was 31.6 µM (active).

On to `Cc1nc2ccc(N=NN(C)C)cc2[nH]1`, for which the “activity, negative = inhibition” value is -12.3% (inactive).

`Oc1cc2c(cc1C(c1ccc(Cl)c(Cl)c1)N1CCCC1)OCO2` (stereo not given): the Potency is 8.91 µM (active).

As to `Cc1cccc2c1N(CCCOc1ccccc1)C(=O)C2=O`, the “activity, negative = inhibition” value is -7.87% (inactive).

`O=C(/C=C/c1ccnc2ccccc12)c1cccs1`: the Potency is 28.2 µM (active).
